According to PubChem BioAssay:
Activity calls are given as the source filed them.

Key:
Albumin (Bos taurus) = Albumin (Bos taurus) (UniProt P02769); assay: compounds binding labelled BSA control protein – biochemical, small-molecule microarray, Alexa647 label, 635/667 nm fluorescence, artefact control for SMM control protein annotation, profiling panel (AID 1118); details: BSA-A647 binding, fluorescence 635 nm, higher = more signal;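 further: score merges 667 nm emission intensity and signal-to-noise per printed compound spot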
Sequence of Albumin (Bos taurus) (P02769 whole entry, looked up): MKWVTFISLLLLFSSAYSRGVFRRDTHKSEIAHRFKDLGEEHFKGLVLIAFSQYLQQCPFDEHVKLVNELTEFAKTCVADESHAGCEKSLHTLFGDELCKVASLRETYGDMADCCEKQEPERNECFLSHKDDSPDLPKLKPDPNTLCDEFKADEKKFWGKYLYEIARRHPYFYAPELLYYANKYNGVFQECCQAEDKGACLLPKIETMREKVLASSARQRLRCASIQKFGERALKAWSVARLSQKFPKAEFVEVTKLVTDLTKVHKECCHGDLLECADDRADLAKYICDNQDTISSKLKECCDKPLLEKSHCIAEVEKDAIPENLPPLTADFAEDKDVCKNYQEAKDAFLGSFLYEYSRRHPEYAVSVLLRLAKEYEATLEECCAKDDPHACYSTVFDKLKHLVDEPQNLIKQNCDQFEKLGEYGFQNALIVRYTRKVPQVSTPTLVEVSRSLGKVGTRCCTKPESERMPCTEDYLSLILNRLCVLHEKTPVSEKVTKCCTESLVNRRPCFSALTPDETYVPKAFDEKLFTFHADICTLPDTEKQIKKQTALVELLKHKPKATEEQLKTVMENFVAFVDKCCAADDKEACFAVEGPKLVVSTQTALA

[1] = probe aXIP binding to arrayed compounds – biochemical, NeuroSMM set, 635/667 nm fluorescence, primary screen (AID 1119); details: small-molecule microarray, higher = more signal, called active from +8 up or from −8 down;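 further: probe is the protein aXip251-270 applied at 1 µg/mL to compound-printed slides; binding of probe to printed compounds measured as 667 nm fluorescence plus signal to noise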
[2] = probe aNOTCH3 binding on compound microarray – biochemical, small-molecule microarray, 635/667 nm fluorescence, primary screen (AID 1120); details: higher = more signal;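 further: probe is a biotin-tagged antibody raised against NOTCH3 rather than NOTCH3 protein; score merges spot fluorescence near 667 nm with spot signal to noise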
[3] = probe aNOTCH2 binding on compound microarray – biochemical, small-molecule microarray, 635/667 nm fluorescence, primary screen (AID 1121); details: higher = more signal;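 further: score merges feature fluorescence read at 667 nm with its signal to noise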
[4] = target: Carbonic anhydrase 2 (Homo sapiens) (UniProt P00918); assay: compounds binding carbonic anhydrase 2 – biochemical, small-molecule microarray, Alexa647-labelled CAII, profiling panel (AID 1122); details: CAII-A647 binding fluorescence, higher = more signal
[5] = COS7 lysate on small-molecule microarray, probe aHis, 635 nm (AID 1123); details: COS7 cell lysate, fluorescence, higher = more signal;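 further: z-score combines 667nm fluorescence intensity with signal-to-noise per printed compound spot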
[6] = probe aLAP1 signal on lysate-treated microarray – cell lysate, small-molecule microarray, COS7 lysate, primary screen (AID 1124); details: probe aLAP1, fluorescence, higher = more signal;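 further: lysate comes from COS7 cells expressing LAP1 and is applied at 0.3 µg/mL; score merges spot fluorescence near 667 nm with signal-to-noise over triplicate slides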
Sam68 (KHDRBS1) = assay: compounds binding KHDRBS1 protein – biochemical, small-molecule microarray, 635 nm fluorescence, primary screen (AID 1125); details: higher = more signal;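 further: score merges 667 nm channel intensity with signal to noise over triplicate slides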
[7] = tested on: Chordin-like protein 2 (CHRDL2); assay: compounds binding chordin-like 2 – biochemical, small-molecule microarray, 635 nm fluorescence, primary screen (AID 1126); details: fluorescence 635 nm, higher = more signal;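 further: printed compound slides probed with Chrdl2 protein at 4 µg/mL for 1 h at 4 C; score merges 667 nm emission intensity with signal to noise over three replicate slides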
[8] = target: Concanavalin-A (Canavalia ensiformis) (UniProt P02866); assay: compounds binding concanavalin A lectin – biochemical, small-molecule microarray, Alexa647 label, 635 nm, artefact control for SMM control protein annotation, primary screen (AID 1127); details: ConA-A647 binding fluorescence, higher = more signal;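 further: z combines 667 nm emission intensity with signal-to-noise across three replicate slides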
Sequence of Concanavalin-A (Canavalia ensiformis) (P02866 whole entry, looked up): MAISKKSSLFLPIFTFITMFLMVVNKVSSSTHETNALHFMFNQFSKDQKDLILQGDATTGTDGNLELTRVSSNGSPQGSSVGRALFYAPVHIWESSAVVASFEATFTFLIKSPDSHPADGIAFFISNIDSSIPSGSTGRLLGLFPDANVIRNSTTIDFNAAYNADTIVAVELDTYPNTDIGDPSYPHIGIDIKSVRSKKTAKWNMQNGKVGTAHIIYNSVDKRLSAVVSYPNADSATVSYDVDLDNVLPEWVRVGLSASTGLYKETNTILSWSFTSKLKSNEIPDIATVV

O=C(NCC(F)(F)F)[C@@H]1c2ccccc2C(=O)N(Cc2cc(C(F)(F)F)cc(C(F)(F)F)c2)[C@H]1c1ccc(CO)cc1
composite z-score (Albumin (Bos taurus)): 0.195
composite Z-score [1]: -0.368 (inactive)
composite z-score [2]: -0.154
composite z-score [3]: -0.0984
composite z-score [4]: 0.207
composite z-score [5]: 0.729
composite z-score [6]: 0.158
composite z-score (Sam68 (KHDRBS1)): 0.178
composite z-score [7]: 0.0632
composite z-score [8]: 0.209

COCCCNC(=O)[C@]1(Cc2ccccc2N=[N+]=[N-])N=C(c2ccc(OCCCO)cc2)O[C@@H]1c1ccccc1
composite z-score (Albumin (Bos taurus)): 0.894
composite Z-score [1]: 0.522 (inactive)
composite z-score [2]: 0.619
composite z-score [3]: 0.308
composite z-score [4]: 0.304
composite z-score [5]: 2.85
composite z-score [6]: 0.536
composite z-score (Sam68 (KHDRBS1)): 1.3
composite z-score [7]: -0.586
composite z-score [8]: 1.11

CC[C@@H]1C=C(C(=O)O)[C@H](c2cccc(Cl)c2)N1S(=O)(=O)c1ccc(C)cc1
composite z-score (Albumin (Bos taurus)): 0.951
composite Z-score [1]: -0.147 (inactive)
composite z-score [2]: -0.0581
composite z-score [3]: 0.0274
composite z-score [4]: 0.824
composite z-score [5]: 2.46
composite z-score [6]: 0.501
composite z-score (Sam68 (KHDRBS1)): 1.09
composite z-score [7]: -0.682
composite z-score [8]: 0.471

CC(C)N1C(=O)[C@@]2(Cc3ccccc31)c1ccccc1C(=O)N(Cc1ccccc1)[C@H]2c1ccc(CO)cc1
composite z-score (Albumin (Bos taurus)): -0.103
composite Z-score [1]: -0.289 (inactive)
composite z-score [2]: -0.118
composite z-score [3]: -0.205
composite z-score [4]: -0.224
composite z-score [5]: 0.0227
composite z-score [6]: 1.79
composite z-score (Sam68 (KHDRBS1)): 0.316
composite z-score [7]: 0.702
composite z-score [8]: -0.0679

CCCCCN1CC=CC23O[C@@H]4/C=C\CCCOC(=O)C4[C@H]2C(=O)N(CCCCCO)[C@@H]3C1=O (stereo not given in full)
composite z-score (Albumin (Bos taurus)): -0.191
composite Z-score [1]: -0.594 (inactive)
composite z-score [2]: -0.233
composite z-score [3]: -0.182
composite z-score [4]: 0.777
composite z-score [5]: -1.89
composite z-score [6]: -0.682
composite z-score (Sam68 (KHDRBS1)): -0.178
composite z-score [7]: -0.801
composite z-score [8]: -0.691

CS(=O)(=O)CCOC(=O)C1=CC(CCCO)=CC(C2CC2)N(Cc2sc3ccccc3c2Cl)C=C1C(=O)OCCS(C)(=O)=O (stereo not given)
composite z-score (Albumin (Bos taurus)): 1.01
composite Z-score [1]: -0.0349 (inactive)
composite z-score [2]: 0.398
composite z-score [3]: 0.0706
composite z-score [4]: 0.666
composite z-score [5]: 2.34
composite z-score [6]: 0.549
composite z-score (Sam68 (KHDRBS1)): 1.07
composite z-score [7]: -0.225
composite z-score [8]: 0.648

COCCOC(=O)N1C(=O)[C@@]2(c3cc(C#CCNC(N)=O)ccc31)[C@H](C(=O)N1CCN(c3ncccn3)CC1)[C@H]1C(=O)O[C@H](c3ccccc3)[C@H](c3ccccc3)N1[C@@H]2c1ccc(O)cc1
composite z-score (Albumin (Bos taurus)): 0.526
composite Z-score [1]: -0.453 (inactive)
composite z-score [2]: -0.457
composite z-score [3]: -0.292
composite z-score [4]: 0.371
composite z-score [5]: -0.864
composite z-score [6]: 0.555
composite z-score (Sam68 (KHDRBS1)): -0.396
composite z-score [7]: -0.956
composite z-score [8]: -0.785

C=CC[C@]1(C(N)=O)N=C(c2ccc(OCCCO)cc2)O[C@H]1c1ccccc1N=[N+]=[N-]
composite z-score (Albumin (Bos taurus)): 0.601
composite Z-score [1]: 1.13 (inactive)
composite z-score [2]: 0.067
composite z-score [3]: -0.0586
composite z-score [4]: 0.79
composite z-score [5]: 2.53
composite z-score [6]: 0.87
composite z-score (Sam68 (KHDRBS1)): 0.994
composite z-score [7]: 0.783
composite z-score [8]: 0.883

COCCOC(=O)N1C(=O)[C@@]2(c3cc(C#CCC(C(=O)OC)C(=O)OC)ccc31)[C@H](C(N)=O)[C@H]1C(=O)O[C@H](c3ccccc3)[C@H](c3ccccc3)N1[C@@H]2c1ccccc1OCCO
composite z-score (Albumin (Bos taurus)): 0.653
composite Z-score [1]: -0.145 (inactive)
composite z-score [2]: -0.0565
composite z-score [3]: 0.201
composite z-score [4]: 0.593
composite z-score [5]: 0.882
composite z-score [6]: -0.155
composite z-score (Sam68 (KHDRBS1)): 1.32
composite z-score [7]: 1.1
composite z-score [8]: 1.15

COC(=O)[C@@]1(Cc2ccc(F)cc2)[C@H]2c3cc(C(=O)N(C)C)n(Cc4cccc5ccccc45)c3C[C@H]2CN1C(=O)c1ccccc1
composite z-score (Albumin (Bos taurus)): 0.617
composite Z-score [1]: 0.0828 (inactive)
composite z-score [2]: 0.223
composite z-score [3]: 0.168
composite z-score [4]: 0.86
composite z-score [5]: 4.13
composite z-score [6]: 0.881
composite z-score (Sam68 (KHDRBS1)): 0.343
composite z-score [7]: -0.967
composite z-score [8]: 0.162

C=C(COC)C(=O)CC[C@H](OC(C)=O)c1ccccc1OCCO
composite z-score (Albumin (Bos taurus)): -1.63
composite Z-score [1]: -0.743 (inactive)
composite z-score [2]: -0.0343
composite z-score [3]: -0.115
composite z-score [4]: 0.662
composite z-score [5]: 0.0092
composite z-score [6]: -0.325
composite z-score (Sam68 (KHDRBS1)): 0.176
composite z-score [7]: -0.0471
composite z-score [8]: -0.153

CC[C@@H](O[Si](C#C[Si](C(C)C)(C(C)C)C(C)C)(C(C)C)C(C)C)c1cn([C@H](C)c2ccccc2)nn1
composite z-score (Albumin (Bos taurus)): -0.605
composite Z-score [1]: 0.515 (inactive)
composite z-score [2]: -0.016
composite z-score [3]: -0.171
composite z-score [4]: 0.0757
composite z-score [5]: 0.365
composite z-score [6]: 0.369
composite z-score (Sam68 (KHDRBS1)): 0.71
composite z-score [7]: 0.26
composite z-score [8]: 0.364

COc1cccc(C)c1NC(=O)O[C@H]1[C@H](OC(=O)Nc2ccccc2-c2ccccc2)[C@@H](OC(=O)Nc2ccccc2-c2ccccc2)[C@@H](OC)O[C@@H]1CO
composite z-score (Albumin (Bos taurus)): 0.848
composite Z-score [1]: 0.694 (inactive)
composite z-score [2]: 0.668
composite z-score [3]: 0.0151
composite z-score [4]: 0.712
composite z-score [5]: 1.44
composite z-score [6]: 0.762
composite z-score (Sam68 (KHDRBS1)): 1.3
composite z-score [7]: 0.0298
composite z-score [8]: 1.02

CCCCCN1CC=CC23O[C@@H]4/C=C\CCCOC(=O)C4[C@H]2C(=O)N(CCO)[C@@H]3C1=O (stereo not given in full)
composite z-score (Albumin (Bos taurus)): 0.73
composite Z-score [1]: 0.0463 (inactive)
composite z-score [2]: -0.18
composite z-score [3]: -0.14
composite z-score [4]: 0.823
composite z-score [5]: 2.17
composite z-score [6]: 0.657
composite z-score (Sam68 (KHDRBS1)): 0.428
composite z-score [7]: 0.323
composite z-score [8]: 0.433

C=CCNC(=O)[C@@H]1[C@H]2C(=O)O[C@H](c3ccccc3)[C@H](c3ccccc3)N2[C@H](c2ccc(O)cc2)[C@@]12C(=O)N(C(=O)OCCOC)c1ccc(C#CCC(C(=O)OC)C(=O)OC)cc12
composite z-score (Albumin (Bos taurus)): 0.366
composite Z-score [1]: 0.903 (inactive)
composite z-score [2]: 0.0813
composite z-score [3]: -0.084
composite z-score [4]: 0.271
composite z-score [5]: 1.33
composite z-score [6]: 0.793
composite z-score (Sam68 (KHDRBS1)): 1.3
composite z-score [7]: 0.413
composite z-score [8]: 0.601

CCCCC(=C=CC[C@H](O)c1ccccc1OCCO)CCO
composite z-score (Albumin (Bos taurus)): 0.0552
composite Z-score [1]: 0.849 (inactive)
composite z-score [2]: -0.16
composite z-score [3]: -0.164
composite z-score [4]: 0.524
composite z-score [5]: 1.91
composite z-score [6]: 0.0655
composite z-score (Sam68 (KHDRBS1)): 0.597
composite z-score [7]: -0.336
composite z-score [8]: -0.14
